From PubChem
GPT2 inhibitor – GPT2 alanine aminotransferase inhibition. Recombinant GPT2, coupled pyruvate oxidase/HRP Amplex Red fluorescence. Q8TD30. 0.25% of 100,000 active. Potency, µM (doses to about 57.7 µM), without a hit: top-dose activity change, negative = inhibition, hits mostly inhibitors; note: nearly all actives have a fitted effect of over 60% in size
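Inhibition is scored from Amplex Red fluorescence generated when pyruvate oxidase and HRP act on pyruvate released by GPT2. Reactions contain 10ng/uL enzyme, 250uM a-KG and 2mM L-alanine and run 30 min at room temperature.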
NIH3T3 tox – kills NIH 3T3 cells; NIH 3T3 viability, CellTiter-Glo ATP luminescence, 48-72 h; 4.3% of 94,000 active; AID 1345082; Potency, µM (top dose mostly 96.7 µM), inactives show at the top dose activity change, negative = cytotoxicity, usual class: inhibitors; note: nearly all actives have a fitted effect of over 55% in size
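Cells were seeded at 400 per well, treated with pin-transferred compound, and kept 48 or 72 hr at 37 °C before CellTiter-Glo addition and luminescence imaging of cellular ATP.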
NPR1 antag – antagonists of human natriuretic peptide receptor Npr1; P16066; HEK293 hNpr1 GloSensor cGMP, ANP-stimulated luminescence; Potency, µM (series often up to 46.3 µM), without a hit: top-dose activity change, negative = inhibition, most hits filed as inhibitors; 1.6% of 76,000 active; calls by dose curve; note: nearly all actives have a fitted effect of over 60% in size
Target sequence (P16066 whole entry, looked up): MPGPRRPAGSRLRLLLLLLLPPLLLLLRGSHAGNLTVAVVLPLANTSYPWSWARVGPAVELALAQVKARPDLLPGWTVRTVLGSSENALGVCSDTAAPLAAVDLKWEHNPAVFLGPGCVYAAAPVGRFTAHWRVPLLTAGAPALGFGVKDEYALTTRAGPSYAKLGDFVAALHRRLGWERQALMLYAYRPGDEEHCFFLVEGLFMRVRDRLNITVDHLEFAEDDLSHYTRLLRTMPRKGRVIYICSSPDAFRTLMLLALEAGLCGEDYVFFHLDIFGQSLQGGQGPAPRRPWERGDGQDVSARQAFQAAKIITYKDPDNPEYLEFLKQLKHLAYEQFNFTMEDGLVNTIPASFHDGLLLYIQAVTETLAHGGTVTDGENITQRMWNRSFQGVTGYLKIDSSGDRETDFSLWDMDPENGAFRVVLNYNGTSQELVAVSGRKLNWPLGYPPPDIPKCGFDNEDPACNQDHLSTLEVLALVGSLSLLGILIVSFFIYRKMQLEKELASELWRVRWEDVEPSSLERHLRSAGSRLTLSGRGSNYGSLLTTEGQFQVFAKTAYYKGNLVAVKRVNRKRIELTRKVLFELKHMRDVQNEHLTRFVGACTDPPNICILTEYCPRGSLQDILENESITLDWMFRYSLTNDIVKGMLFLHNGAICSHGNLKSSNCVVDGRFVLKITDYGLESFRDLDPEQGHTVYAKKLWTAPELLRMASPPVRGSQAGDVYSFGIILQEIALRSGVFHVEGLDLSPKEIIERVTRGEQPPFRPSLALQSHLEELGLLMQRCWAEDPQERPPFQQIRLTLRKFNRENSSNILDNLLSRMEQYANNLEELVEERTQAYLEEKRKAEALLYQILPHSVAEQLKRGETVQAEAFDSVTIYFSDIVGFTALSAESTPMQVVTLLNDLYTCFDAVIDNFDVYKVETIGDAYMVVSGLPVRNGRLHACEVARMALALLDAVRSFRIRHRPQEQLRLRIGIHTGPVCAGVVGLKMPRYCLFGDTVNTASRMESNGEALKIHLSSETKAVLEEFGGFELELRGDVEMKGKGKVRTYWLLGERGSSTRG
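HEK293 cells stably expressing human Npr1 and cGMP GloSensor pGS-40F, loaded 2 h with 2% GloSensor reagent, given compound 30 min at room temperature. Luminescence read before and 20 min after 0.1 nM hNppA.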
HEK cytotox – cytotoxic compounds in HEK 293 cells | HEK 293 viability, ATP luminescence (CellTiter-Glo), 48-72 h | Potency, µM (doses to about 115 µM), for the others: top-dose activity change, negative = cytotoxicity, usual class: inhibitors | 6.6% of 94,000 active | AID 1345083; note: nearly all actives have a fitted effect of over 60% in size
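250 HEK 293 cells/well; compound by pintool; incubated 48 or 72 hr at 37 degree Celsius; CellTiter-Glo added, 10 min RT, luminescence imaged.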
Luciferase inh – inhibitors of firefly (Photinus pyralis) luciferase | P08659 | purified P. pyralis luciferase, luminescence, biochemical | Potency, µM (titrated, usually from 115 µM), most hits filed as inhibitors | 2.5% of 76,000 active | AID 1347043; note: nearly all actives have a fitted effect of over 65% in size
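Biochemical qHTS: compound (6-point titration) added to 10uM D-luciferin plus 10uM ATP in Tris acetate pH 7.5 buffer with Mg, Tween-20 and BSA, then purified enzyme at 10nM; light output imaged.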
An asterisk follows results filed as active; i = inactive; ? = inconclusive; . = no result shown; [ ] = dose if it differs, or a comment. Most compounds without a hit are left out; they make up all but 10% or so of the library. Unless noted, calls come from the whole dose curve; as a rule, active = well fitted curve in the direction sought with a large enough effect; inconclusive = small, poorly fitted or top-dose-only effect, or another doubt; inactive = no such curve, though single readings can be large; an effect the other way counts as inactive or inconclusive. % is set by controls: 0 for no effect and ±100 for the full control effect; potency is the fitted concentration of half-maximal effect.

SMILES	GPT2 inhibitor	NIH3T3 tox	NPR1 antag	HEK cytotox	Luciferase inh
O=C(Nc1cc(-c2ccccn2)nn1-c1ccccc1)c1cccc(Br)c1	-8.7%	?	.	?	.
COCc1ccc2c(c1)c(OC(C)(C)C(=O)NCc1ccncc1)nn2Cc1cccc(OC)c1	i	10µM*	3.8%	?	i
O=C1NCCCN1C1CCN(Cc2cccc3ccccc23)CC1	i	-22.6%[138 µM]	-10.0%[70.6 µM]	?	i
COCCN1Cc2ccc(NCc3ccccc3)nc2C(C)(C(=O)NCc2ccccc2)C1 (stereo not given)	-6.6%	44.7µM*	-10.1%	50.1µM*	i
CC(C)c1ccc(NC(=O)N[C@H]2CO[C@H]3[C@@H]2OC[C@H]3OC(=O)Nc2cccc(C(F)(F)F)c2)cc1	-10.3%	25.1µM*	?	28.2µM*	i
Cc1nn(-c2ccccc2)c2c1C(C)N(CC1CN(C(=O)c3ccc4c(c3)OCO4)C1)C2=O (stereo not given)	.	20µM*	.	?	.
CCC1Oc2ccc(NC(=O)Cc3ccc(OC)cc3)cc2CN(Cc2ccc3c(c2)OCO3)C1=O (stereo not given)	1.3%	?	-12.1%	22.4µM*	i
Cc1noc(C)c1-c1cc2c(cc(C)n2C)c(-c2ccc(CO)cc2)n1	2.1%[88.5 µM]	31.6µM*	0.7%[70.6 µM]	?	i
CSCCNC(=O)C1CCN(c2nccc(Nc3ccccc3Cl)n2)CC1	i	35.5µM*	.	?	.
Cc1ccc(-c2cc(-c3cccnc3)c3cncn3c2)cn1	?	39.8µM*	-13.7%[70.6 µM]	?	i
C[S+](=O)([O-])N1CC2(CCN(Cc3c[nH]c4ccccc34)CC2)Cc2ccccc21	1.6%	25.1µM*	.	44.7µM*	.
Cn1cnc(C(=O)N2CCC(Cc3ccc(COc4cccc(F)c4)cc3)CC2)c1	-7.7%	?	.	15.8µM*	.
Cc1cc(F)ccc1OC1CN(C(=O)c2ccccc2)C1	-2.3%[88.5 µM]	?	-13.2%[70.6 µM]	?	17.8µM*
CCN(CC)CC(=O)N1CCC(C(=O)Nc2ccc(-c3nc4ccccc4o3)cc2)CC1	4.5%	22.4µM*	1.4%	22.4µM*	i
CCCn1ncc(CN(C)CC2CCN(CCc3ccc(Cl)cc3)CC2)c1C	i	35.5µM*	-1.6%	22.4µM*	i
O=C(NC1CCN(c2nccc(Nc3ccccc3Cl)n2)CC1)c1ccc(C(F)(F)F)cc1	i	31.6µM*	.	39.8µM*	.
COc1cc(CNC(=O)[C@@H]2C[C@@H](c3ccc(F)cc3)N(Cc3ccccc3)C2)cc(OC)c1	-13.0%	-25.9%	-4.9%	?	i
Cn1ncc2c(C(=O)NCCCc3ccccc3)cc(-c3ccc(Cl)cc3Cl)nc21	0.0%	?	.	?	.
CS(=O)(=O)N1CCC(Cc2ccc(CN3CCCCC3)cc2)CC1	0.4%	?	.	?	.
O=C(NCc1cccc(F)c1)C1CCCN(Cc2cccc(-c3cccs3)c2)C1 (stereo not given)	.	39.8µM*	.	?	.
COCCN1Cc2ccc(Nc3cccnc3)nc2C(C)(C(=O)Nc2ccccc2C)C1 (stereo not given)	4.2%[88.5 µM]	?	-8.0%[70.6 µM]	?	63.1µM*
O=C(O)[C@@H]1[C@H]2C[C@H]3c4[nH]c5ccccc5c4CCN3C[C@@H]2CC[C@@H]1O	0.4%	.	.	.	.
Cc1nc(CC2CCN(C(=O)Nc3ccc4c(c3)OCCO4)CC2)n[nH]1	i	i	-29.3%	-6.7%	44.7µM*
CC(C)C(=O)N1CCC(COc2ccc3c(cnn3CC[S+](C)(=O)[O-])c2)CC1	3.6%[88.5 µM]	?	3.8%[70.6 µM]	?	?
COCc1nc(-c2ccc(OC3CN(C(=O)c4cc(C)n(C)n4)C3)cc2)no1	i	-24.4%	-22.7%	?	i
SMILES	GPT2 inhibitor	NIH3T3 tox	NPR1 antag	HEK cytotox	Luciferase inh
Cc1cc(NC(=O)C2CCN(C(=O)c3ncn4c3COC(c3ccc(F)cc3)C4)CC2)ccc1Cl (stereo not given)	2.4%	?	-3.1%	-21.4%	39.8µM*
CC1(COc2ccc3[nH]ccc3c2)COc2ccc(C(=O)NC3CC3)cc2N1 (stereo not given)	i	?	?	?	i
CCN(CC1CCN(C2CCN(C)CC2)CC1)C(=O)c1ccc(-c2ccccc2)cc1	-11.6%	28.2µM*	7.0%	22.4µM*	i
COCCc1noc(C2CNC2)n1	i	17.8µM*	-20.5%	8.91µM*	i
CC(=O)N1CCN(C(=O)c2ccc3nnc(-c4ccc(F)cc4)n3c2)CC1	2.7%	-3.2%	.	5.0%	.
Cc1noc(C2CC3(CCN(C(=O)CCCc4ccccc4)CC3)CN2C)n1 (stereo not given)	0.1%	-22.9%	.	-20.5%	.
O=C1CC2(CCN(C(=O)C3CCCN3C(=O)c3ccccc3Cl)CC2)Oc2ccccc2N1 (stereo not given)	-5.4%	-13.1%	.	-14.8%	.
COc1ccc(C(=O)NCCNC(=O)c2cccc(-c3ccc(SC)cc3)c2)cc1	i	?	.	?	.
O=C(Nc1nc2c(s1)CCC2)C1CC(=O)N(c2n[nH]c3cccc(F)c23)C1 (stereo not given)	i	?	0.5%	44.7µM*	i
CC(C)NC(=O)c1cc(-c2ccccc2F)cc2c1OCCN2Cc1cccnc1	-0.4%[88.5 µM]	79.4µM*	-26.5%[70.6 µM]	89.1µM*	i
O=C(CCC1CCN(C(=O)CCc2c[nH]c3ccccc23)CC1)NCc1cccnc1	i	i	4.1%	i	i
c1ccc(Nc2cc3c(cn2)CN(Cc2ncc[nH]2)CCN3)cc1	i	?	2.3%[70.6 µM]	?	17.8µM*
O=C1c2cnc(-c3ccccc3)nc2OCCN1c1cccc(C(F)(F)F)c1	-15.2%[88.5 µM]	?	?	?	?
Cc1nc(NCCc2nc3ccccc3n2C)cc(C2CC(O)C2)n1 (stereo not given)	i	-8.2%	0.1%	0.8%	i
O=C(NC1CCN(c2cnn(Cc3ccccc3)c(=O)c2)CC1)c1ccsc1	2.0%	-16.3%	6.1%	-17.3%	i
Cc1ccc(-c2cn3c(n2)CO[C@@H](CNC2CCCC2)C3)cc1	-12.6%[88.5 µM]	100µM*	3.3%[70.6 µM]	100µM*	63.1µM*
O=C(C1CCCC1)N1CC2(CCCN(Cc3c[nH]c4ccccc34)C2)Cc2ccccc21 (stereo not given)	i	25.1µM*	.	22.4µM*	.
CC(=O)N1CCN(c2nc(-c3c(C)noc3C)cc3cc(C(C)C)oc23)CC1	0.8%[88.5 µM]	50.1µM*	-2.0%[70.6 µM]	?	i
COc1ncccc1-c1ncc2c(n1)OCCN(c1cccc(C(F)(F)F)c1)C2=O	-9.2%[88.5 µM]	25.1µM*	1.4%[70.6 µM]	-16.4%[172 µM]	i
O=C(c1cnc2n[nH]c(-c3ccccc3)c2n1)N1CCOCC1	2.6%[88.5 µM]	?	-10.8%[70.6 µM]	?	i
